Assay results reported in PubChem BioAssay (NCI).
About 83,000 compounds went through this panel and 20% of them were active in at least one assay; those are over-represented in the sample as a whole.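 Negative percent growth values reflect cell death: -40 means 40% of the cells present at the start died, and -100 means all died.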 Active and inactive are the calls of the source. Rule for the calls: active = growth percent below 10; inactive = the rest.

tested on: HL-60(TB) leukemia; assay: NCI-60 one-dose screen, 48 h (100 = growth as untreated, 0 = no growth, -100 = all killed); conditions: 10 µM unless noted

| SMILES | growth |
| --- | --- |
| O=C(O)c1cccc2oc(-c3ccccc3O)nc12 | 49.8% (inactive) |
| ICCC(c1ccccc1)(c1ccccc1)c1ccccc1 | 43.4% (inactive) |
| CO[C@H]1/C=C/O[C@@]2(C)Oc3c(C)c(O)c4c(c3C2=O)C(=O)C(/C=N/N(c2ccccc2)c2ccccc2)=C(NC(=O)/C(C)=C\C=C\[C@H](C)[C@H](O)[C@@H](C)[C@@H](O)[C@@H](C)[C@H](OC(C)=O)[C@@H]1C)C4=O | -12.5% (active) |
| CN1CCN(Cc2ccc(NC(=O)c3cncc(C#Cc4cncc5nccnc45)c3)cc2C(F)(F)F)CC1 | 1.66% (active) |
| CN(C)c1ccc(/C=C\c2cccc[n+]2C)cc1 | 27.2% (inactive) |
| CCOC(=O)c1c(N)sc2cc(O)ccc12 | 94.1% (inactive) |
| COc1ccc2nc(NC(=O)c3cccnc3Nc3ccc(S(N)(=O)=O)cc3)sc2c1 | 54.5% (inactive) |
| O=c1ccc2nc(-c3ccccc3)nn(-c3ccccn3)c-2c1 | -28.1% (active) |
| O=C(CCCn1c(=O)c2sc3ccccc3c2n2nnc(-c3ccccc3)c12)NCCc1cnc[nH]1 | 82.9% (inactive) |
| COc1cc2c(cc1C)NC(=O)/C2=C\c1c[nH]c2ccccc12 | 47.5% (inactive) |
| CCN(Cc1ccc(CN(CC)C(=O)C(Cl)(Cl)Cl)cc1)C(=O)C(Cl)(Cl)Cl | 6.38% (active) |
| CCNc1ncnc2n[nH]nc12 | 94.8% (inactive) |
| O=C(NC1CCCCCC1)c1ccc2c(=O)n3c(nc2c1)CCCCC3 | 144% (inactive) |
| CN(C)CCS(=O)(=O)CCN(C)C | 110% (inactive) |
| CCN1C(=O)N(CC)C2C1NN=c1s/c(=C\c3ccco3)c(=O)n12 (stereo unspecified) | -20.3% (active) |
| O=C1c2ccccc2C(=O)c2c(O)c(Cl)cc(O)c21 | 122% (inactive) |
| COc1cc2oc(-c3cccc(C(=O)Nc4ccc(Br)cc4)c3)cc(=O)c2c(OC)c1OC | 38.6% (inactive) |
| COC(=O)c1nc(-c2ccccc2)oc1S(=O)(=O)N1CCC(C(N)=O)CC1 | -33.2% (active) |
| COc1cc(NC(=O)COc2cc(C)nc3ccc(OC)cc23)cc(OC)c1 | 80.3% (inactive) |
| CC(=NCc1ccccc1)c1ccc(O)cc1O | 102% (inactive) |
| COc1cccc(C(=O)OCCn2nc3c4c(cccc42)C(=O)c2ccccc2-3)c1O | 0.071% (active) |
| CN(C)CC1=NC2SC=C(c3ccccc3)C2C(=O)N1CC#N (stereo unspecified) | 86.1% (inactive) |
| CCCCCCOc1ccc(C(=N)N(CCCC)CCCC)c2ccccc12 | -49.6% (active) |
| COc1ccc(NC(=O)CSc2nc3ccccc3c(=O)n2-c2ccccc2C(F)(F)F)c(OC)c1OC | 103% (inactive) |
| CC1C(=O)CCCC1=O | 118% (inactive) |
| CCC(=O)c1ccc(Cl)s1 | 70.4% (inactive) |
